# In the supplement of paper PMC6555819:
# Columns and labels:
# Test in all cases: PBM binding z-score (relative to random genomic background probes); higher = stronger binding; sequences stand for … in GC…GCGATTGACAGCGTAGAATGAAGG
# [1] = system: FXR:RXRa (NR concentration 270 nM, RXRa partner concentration 90 nM)
# Summary of the method: (§1)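 Antibodies against each partner of ligand-free nuclear receptor dimers (one per run) detected binding on custom Agilent 4×180K protein-binding microarrays after 1 h incubation. The double-stranded probes had 34-nt variable regions carrying direct-repeat seeds, single-nucleotide variants, half-site ablations and random human genomic background sequences. Binding z-scores, from regression-normalized fluorescence, use the random background probes as reference.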
# [2] = system: LXRa:RXRa (NR concentration 270 nM, RXRa partner concentration 90 nM)
# Summary of the method: as §1
# [3] = system: LXRa homodimer (NR concentration 270 nM)
# Summary of the method: as §1
# [4] = system: LXRb:RXRa (NR concentration 270 nM, RXRa partner concentration 90 nM)
# Summary of the method: as §1
# [5] = system: LXRb homodimer (NR concentration 270 nM)
# Summary of the method: as §1
# [6] = system: PPARg:RXRa (NR concentration 180 nM, RXRa partner concentration 90 nM)
# Summary of the method: as §1
# [7] = system: PPARg:RXRa 270nM:90nM, anti-RXR (NR concentration 270 nM, RXRa partner concentration 90 nM)
# Summary of the method: as §1
# [8] = system: PPARg:RXRa 30nM:10nM, anti-RXR (NR concentration 30 nM, RXRa partner concentration 10 nM)
# Summary of the method: as §1
# [9] = system: PPARg:RXRa 90nM:30nM, anti-RXR (NR concentration 90 nM, RXRa partner concentration 30 nM)
# Summary of the method: as §1
Sequence,PBM binding z-score [1],PBM binding z-score [2],PBM binding z-score [3],PBM binding z-score [4],PBM binding z-score [5],PBM binding z-score [6],PBM binding z-score [7],PBM binding z-score [8],PBM binding z-score [9]
CCTAGCCGGCCAATCTGGGTCACTCAAGGCTTGA,0.614,0.785,0.0438,1.02,-0.78,1.68,2.15,-0.425,1.27
CCTACTGGGCCAAAGGTCATTGACTCCAATGCTC,5.27,5.54,4.65,5.25,0.543,12.1,10.3,10.7,11.4
TCTCGGAGGACACGAAAGGTCTGAGCTCGACATC,0.119,-0.119,-0.569,-0.279,-0.889,0.108,1.01,1.92,1.49
GATACGGGGTCAGCTAGAGGCCAGAGTATGGAAA,7.6,5.46,-0.127,5.17,0.715,7.74,7.16,3.25,5.78
CCTGCTAGTTCAATGGTCAGCTAAAGCAGCTCGC,-0.115,0.171,-0.297,0.044,-0.17,-0.523,0.0511,-0.764,-0.0476
CGTCCAAGGTCAAGGTCACTGAAAGAGACTCGAA,8.15,6.19,2.24,5.23,0.938,7.36,6.98,4.14,5.87
TCTAGTTGGTCAAAGGTCTCACACTCGAAATGCG,1.27,1.49,0.269,1.57,0.449,7.81,7.33,6.65,8.53
CGTCCAAGGTCCATGCTAGGTCAGTGAAAGCATT,0.162,3.49,0.25,0.906,-0.855,-0.453,-0.317,-0.678,-0.366
CAAAATAGGTCAAGGTCAAAGTCGGTTTGTGCCA,7.38,5.98,4.65,5.22,2.2,8.81,7.46,5.59,7.54
GGTACGAGGGCAAAGTTGATAGCATCTGTCGACG,1.46,1.03,-0.421,0.954,-0.42,5.89,6.23,4.16,6.02
GCTGCTAGGTCAACTGATGGTCAGCTAGAGCTCG,3.85,2.95,0.128,1.85,0.313,2.7,2.98,0.27,2.01
AGTCAAATTTCACTAGGTAACGTAAGATTCAGCT,-0.177,-0.14,-0.0488,0.0425,0.175,0.5,0.334,0.197,-0.0408
ATATGTAGGTTCCATCCGGGTCATTCAGGCTATG,1.31,1.3,0.192,1.88,0.514,2.33,2.26,0.557,1.74
AGTCAAAGTTCAGTAGGTAACGTAAGATTCAGCT,2.64,3.04,1.6,1.67,0.481,5.39,5.2,2.18,4.2
AGACAAAGTTCAGGACGAGGTAACGTAAAGCACG,4.35,3.92,0.814,1.95,-0.0251,2.53,2.93,1,1.97
TAGCCTAGGTCATTGGACCAGTATAGTACGCATC,4.61,3.73,1.02,2.36,0.187,2.88,3.16,1.04,2.07
AGATTGAGGTTACCAAAGATCAGGGAAACGCTTG,2.33,6.22,0.108,3.17,-0.201,2.04,2.22,0.623,1.49
TAGCCTAGGTCATTGTGCCAGTATAGTACGCATC,4.04,3.2,1.08,2.51,0.948,2.89,2.79,0.475,2.19
ATCGAAGGGTCGAAGGTGAGTATACCCACCCGAA,1.3,1.26,-0.26,1.21,-0.316,2.73,3.11,1.08,2.47
CAAACTAGGTCACCGGAAGGTCATAGTCCGCATG,6.02,5.59,4.48,4.88,0.927,9.71,7.81,6.11,7.67
CCTACTGGGCCAATGTCATTGATCAGTCAAAGCA,-0.931,-0.71,-0.956,-0.421,-0.826,0.865,0.774,-0.129,0.12
ACTAGTTGGTCAGCTGAGGTCACACTCAATTCGG,3.79,3.19,2.29,3.64,0.527,1.23,1.94,0.159,1.26
CATCCAAGGTCAAAGGTCAGTGAAGAGATGACGG,8.63,7.28,5.11,7.03,3.15,11.1,9.75,8.73,10.8
CCTACTGGGCGATTCAGAGGTCATTGATCATATG,2.02,3.68,6.2,3.09,-0.0527,0.564,1.87,0.13,0.99
TTTAGTTGGTCAAAGGTCACACACTCGAAATGCG,6.28,5.76,3.99,5.54,1.9,,10.6,11.3,11.6
CTCGAAAGGTGGTGCTCAGGTGAGTATACCAAAC,-0.352,-0.533,-0.489,-0.329,-0.573,-0.375,-0.0981,-0.462,-0.126
